# Assay results from PubChem BioAssay AID720650 (Broad Institute, 2013).
# Values without a mark were called inactive. Active and inactive are the calls of the source. The rule behind the calls is not given here.
# Experiment: Biochemical counterscreen for C difficile toxins, absence of UDPG, inhibitor dose response (AID 720650)
# Details: series mostly up to 19.5 µM; activity change, negative = inhibition: at the top concentration
SMILES,"activity change, negative = inhibition",AC50
O=C(C[C@@H]1CC[C@@H]2[C@H](COC[C@H](O)CN2C(=O)c2ccccn2)O1)NC1CCC1,-5.75%,
COc1ccc(-c2nc(N)ncc2-c2ccccc2OC)c(O)c1,-17.4%,
CC1(C)Cc2nc(Cl)c(C#N)cc2CO1,,> 39 µM
CCOc1cc(NC(=S)NCC2CCCO2)c(OCC)cc1NC(=O)c1ccc(F)cc1 (centres undefined),-2.79%,
Cc1cc(N/N=C/c2ccc(O)cc2O)nc(N2CCOCC2)n1,,> 39 µM
S=C(c1cn(Cc2ccccc2)c2ccccc12)N1CCOCC1,-10.2%,
Cc1ccc2nc(-c3ccc4c(c3)OCCO4)cn2c1,,12.4 µM (active)
O=C(COc1ncnc2ccccc12)NCCc1ccc(F)cc1,1.52%,
Nn1c(SCc2ccccc2F)nnc1-c1ccccn1,4.52%,
CCN(CC)CCCCN1c2ccccc2Sc2ccccc21,,7.03 µM (active)
COc1ccc(CNC(=O)C2=CC(c3ccc(OC)cc3)=NS(=O)(=O)N2C)cc1,-8.76%,
CC(C)=CCOc1c2occc2cc2ccc(=O)oc12,,> 39 µM
COc1ccccc1/C=C/c1onc(C)c1S(=O)(=O)N1CCC(C(=O)NC2CCCCCC2)CC1,-15.8%,
COC(=O)[C@@]12CCCCN1[C@H](c1ccc(-c3ccccc3)c(OC)c1)[C@H]1C(=O)N(C)C(=O)[C@H]12,-5.66%,
Cc1cc(C(=O)Nc2ncc(C)s2)c2ccccc2n1,3.29%,
COc1cc(/C=C/C(=O)OCC(=O)N(C)Cc2ccccc2)ccc1O,-5.74%,
Nc1ncnc2[nH]c(=S)[nH]c12,,> 39 µM
O=C(Cc1coc2cc(O)ccc12)NNC(=O)c1cccs1,,> 39 µM
COc1ccc(C(=O)Nc2c(-c3cccs3)c(=O)c3ccccc3n2C)cc1,-20.1%,
CCOC(=O)c1cc([N+](=O)[O-])sc1N,-0.818%,

SMILES,"activity change, negative = inhibition",AC50
Cc1ccc(N/N=C/c2c(O)n(-c3ccccc3)c(=O)[nH]c2=O)cc1,,0.875 µM (active)
COc1cc(/C=N/NC(=O)C2(O)c3ccccc3-c3ccccc32)ccc1O,-11.3%,
CC[n+]1ccc(/C=C/c2ccc(N(C)C)cc2)c2ccccc21,,11.7 µM (active)
CCOC(=O)[C@@H]1[C@H]2COc3ccc(Br)cc3[C@@H]2N2C(=O)N(c3cccc(F)c3)C(=O)[C@]12C,-11.4%,
COc1ccc2nc(NNC(=O)C3COc4ccccc4O3)sc2c1 (centres undefined),,< 0.16 µM (active)
Cc1ccc(C(=O)Nc2ccc(O)cc2C(=O)O)cc1C,,> 39 µM
Cn1c(SCc2nnc(-c3ccccc3)o2)nc2ccccc21,-14.5%,
CSc1nc2c(c(=O)[nH]c(=O)n2C)n1Cc1ccccc1,-0.889%,
CCC(=O)N1CC[C@@H]2[C@H]1c1cc(-c3ccc(OC)cc3)ccc1N(C)[C@H]2CO,,> 20 µM
Cc1[nH]c(=O)c(C#N)c2c1CCCC2,-9.64%,
CCNC(=O)C[C@H]1CC[C@@H]2[C@H](COc3ccc(NC(C)=O)cc3C(=O)N2C)O1,8.51%,
CN1CCN(/N=C/c2c[nH]c3ccccc23)CC1,,> 39 µM
CC(C)OC(=O)c1cccc(C(=O)O)n1,9.38%,
CNC(=O)C1CCN(S(=O)(=O)c2c(C)noc2/C=C/c2ccccc2F)CC1,-10%,
CNC(=O)C[C@H]1CC[C@@H]2[C@@H](COc3ccc(NC(=O)c4ccc(OC)cc4)cc3C(=O)N2C)O1,-23.2%,
CCCSc1nc2c([nH]1)c(=O)n(C)c(=S)n2C,-18.3%,
COC(=O)Cc1ccc(NC(=S)NCc2ccc(OC)cc2)cc1,-3.9%,
COc1ccc([N+](=O)[O-])cc1NC(=S)NC(C)=O,-13.8%,
c1ccc(OCCSc2nnc3sc4ccccc4n23)cc1,,20.6 µM (active)
